The text below walks through data of PubChem BioAssay (NCATS).

Test [1] concerns the target Aldehyde dehydrogenase, mitochondrial (Homo sapiens) (UniProt P05091). The experiment in a line: qHTS for Inhibitors of the Aldehyde Dehydrogenase Family (ALDH2) Primary screen (AID 2061308). Note: nearly all actives have a fitted effect of over 55% in size. On the technique in general: Quantitative high-throughput screening tests each substance at several concentrations.
The target of test [2] is Retinaldehyde dehydrogenase 3 (Homo sapiens) (UniProt P47895). The experiment in a line: qHTS for Inhibitors of the Aldehyde Dehydrogenase Family (ALDH1A3) Primary screen (AID 2061315).

Results filed as inconclusive are left out. Where a call stands in place of a potency, no number is given. The source made the active and inactive calls. Calls come from the whole dose curve; as a rule, active = well fitted curve in the direction sought with a large enough effect; inconclusive = small, poorly fitted or top-dose-only effect, or another doubt; inactive = no such curve, though single readings can be large; an effect the other way counts as inactive or inconclusive.

For the molecule `Cc1cnc(-c2ccccc2C(C)C)nc1NCC1CCN(c2cccnc2)C1` (stereo not drawn), the Potency entry in test [1] and in test [2] was “inactive” each time.

On to `C#CCCC(=O)Nc1sc2c(c1-c1nc3ccccc3s1)CCNC2`, for which the Potency result in test [1] and in test [2] was “inactive” each time.

As to `Cn1nnnc1Sc1ncnc2scc(-c3ccc(C#N)cc3)c12`, the Potency entry in test [1] and in test [2] was “inactive” throughout.

`CC(=O)Nc1sc2c(c1C(O)c1nc3ccccc3s1)CCN(C(C)C)C2` (stereo not drawn): the Potency entry in test [1] and in test [2] was “inactive” each time.
